Values joined by “and” are separate entries in the source; they are usually repeats but may differ in a detail not shown here. Identical values can stand only once. The campaign covered roughly 5,500 compounds. About 2,000 (36%) were called active. Inconclusive results (about 18%) are left out. Cut-off read from the data, not from the text of the source: active = normalized growth mostly below about 0.91 (no sharp cut-off); inconclusive = no clear call, values can overlap the other calls; inactive = mostly above about 0.92. This is one part of the list.
Experiment: chemical genetic growth profiling, strain panel (AID 1159580);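 note: tested at 20 µM; growth read once vehicle control cultures reached saturation at 30 °C; 1 = growth at the plate median or of vehicle wells; lower values mean less growth of the strain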
Conditions: S. cerevisiae deletion strains, growth OD

Measured: normalized growth

COC1C(O)C(O)C(O)[C@@H](O)C1O (some centres undefined)
inactive: locus YAL013W, strain DEP1, active compounds read low 1.01 | locus YAL021C, strain ccr4, active compounds read low 0.967 | locus YAL026C, strain drs2, active compounds read low 0.978 | locus YAL030W, strain snc1, active compounds read low 0.976 | locus YBL061C, strain skt5, active compounds read low 0.971 | locus YBR009C, strain hhf1, active compounds read low 0.98 | locus YBR021W, strain FUR4, active compounds read low 1.03 | locus YBR023C, strain chs3, active compounds read low 0.966 | locus YBR171W, strain sec66, active compounds read low 0.978 | locus YBR229C, strain ROT2, active compounds read low 1.01 | locus YBR231C, strain swc5, active compounds read low 0.978 | locus YBR279W, strain paf1, active compounds read low 0.982 | locus YCL011C, strain gbp2, active compounds read low 0.976 | locus YCL016C, strain dcc1, active compounds read low 0.968 | locus YCL029C, strain bik1, active compounds read low 1.02 | locus YCL061C, strain MRC1, active compounds read low 0.97 | locus YCL069W, strain vba3, active compounds read low 0.98 | locus YCR088W, strain abp1, active compounds read low 0.976 | locus YDL005C, strain med2, active compounds read low 0.949 | locus YDL035C, strain GPR1, active compounds read low 1.02 | locus YDL074C, strain BRE1, active compounds read low 1.06 | locus YDL101C, strain DUN1, active compounds read low 1.01 | locus YDL134C, strain PPH21, active compounds read low 1 | locus YDL185W, strain tfp1, active compounds read low 1.01 | locus YDL192W, strain arf1, active compounds read low 1.03 | locus YDR001C, strain nth1, active compounds read low 0.964 | locus YDR069C, strain doa4, active compounds read low 0.981 | locus YDR101C, strain arx1, active compounds read low 1.04 | locus YDR137W, strain rgp1, active compounds read low 0.98 | locus YDR150W, strain NUM1, active compounds read low 1.01 | locus YDR159W, strain sac3, active compounds read low 1.06 | locus YDR162C, strain NBP2, active compounds read low 1.01 | locus YDR195W, strain ref2 1.01 | locus YDR297W, strain sur2, active compounds read low 0.977 | locus YDR318W, strain mcm21, active compounds read low 1.02 | locus YDR334W, strain swr1, active compounds read low 0.966 | locus YDR335W, strain msn5, active compounds read low 0.972 | locus YDR388W, active compounds read low 1.02 | locus YDR392W, strain spt3, active compounds read low 0.909 | locus YDR502C, strain sam2, active compounds read low 1.05 | locus YEL003W, strain gim4, active compounds read low 0.974 | locus YEL037C, strain rad23, active compounds read low 0.968 | locus YEL061C, strain CIN8 (second series), active compounds read low 0.971 | locus YEL061C, strain CIN8, active compounds read low 1.01 | locus YER015W, strain faa2, active compounds read low 0.984 | locus YER016W, strain bim1, active compounds read low 0.977 | locus YER110C, active compounds read low 1.02 | locus YER111C, strain swi4, active compounds read low 0.961 | locus YER155C, strain BEM2 (second series), active compounds read low 0.971 | locus YER155C, strain BEM2, active compounds read low 1.01 | locus YER167W, strain BCK2, active compounds read low 1.01 | locus YFR010W, strain ubp6, active compounds read low 0.951 | locus YGL078C, strain dbp3, active compounds read low 1.02 | locus YGL086W, strain mad1, active compounds read low 1.05 | locus YGL167C, strain pmr1, active compounds read low 0.977 | locus YGL173C, strain kem1, active compounds read low 0.964 | locus YGL227W, strain vid30, active compounds read low 0.973 | locus YGL240W, strain doc1, active compounds read low 1 | locus YGL248W, strain PDE1, active compounds read low 1.01 | locus YGL253W, strain hxk2, active compounds read low 0.966 | locus YGR078C, strain PAC10, active compounds read low 1 | locus YGR135W, strain pre9, active compounds read low 1.01 | locus YGR252W, strain gcn5, active compounds read low 0.972 | locus YHR013C, strain ard1, active compounds read low 0.948 | locus YHR027C, strain rpn1, active compounds read low 0.999 | locus YHR030C, strain SLT2, active compounds read low 0.999 and 0.933 | locus YHR079C, strain IRE1 (second series), active compounds read low 1.03 | locus YHR079C, strain IRE1, active compounds read low 0.925 | locus YHR094C, strain hxt1, active compounds read low 1.04 | locus YHR129C, strain ARP1, active compounds read low 1.01 | locus YHR142W, strain chs7, active compounds read low 0.928 | locus YHR200W, strain rpn10, active compounds read low 1.03 | locus YIL066C, strain RNR3, active compounds read low 1.01 | locus YIL073C, strain SPO22, active compounds read low 1.09 | locus YIL125W, strain kgd1, active compounds read low 1.01 | locus YIR030C, strain dcg1, active compounds read low 1.02 | locus YJL092W, strain hpr5, active compounds read low 0.975 | locus YJL095W, strain BCK1 (second series), active compounds read low 0.975 | locus YJL095W, strain BCK1, active compounds read low 1 | locus YJL115W, strain asf1, active compounds read low 0.971 | locus YJL129C, strain trk1, active compounds read low 0.938 | locus YJL134W, strain LCB3, active compounds read low 0.999 | locus YJL154C, strain vps35, active compounds read low 0.964 | locus YJL164C, strain tpk1, active compounds read low 0.974 | locus YJL166W, strain qcr8, active compounds read low 0.98 | locus YJL168C, strain set2, active compounds read low 1.02 | locus YJL187C, strain SWE1 (second series), active compounds read low 1.01 | locus YJL187C, strain SWE1, active compounds read low 0.977 | locus YJR043C, strain POL32, active compounds read low 0.989

Reference: PubChem BioAssay AID1159580 (chemical genetic matrix, 2015)
